Assay results from PubChem BioAssay (NCI).
This is part of a sample that, as a whole, favours compounds with a hit. Of some 79,000 tested, about 15% had one in any assay. Values without a mark were called inactive. The source made the active and inactive calls. Cut-off read from the data, not from the text of the source: active = growth inhibition above about 70%; inactive = the rest.

How the values were obtained:
[1] = NCI Yeast Anticancer Drug Screen. Data for the rad50 strain (AID 155);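 note: 0% = growth of vehicle-only cultures of the same strain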; details: S. cerevisiae rad50 strain growth inhibition; at 50.0 µM; stronger effect = higher value
Outline: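 Vehicle-treated cultures provide the reference for the growth inhibition reported for compound-exposed, repair-deficient yeast.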

[2] = NCI Yeast Anticancer Drug Screen. Data for the mec2-1 strain (AID 157); details: S. cerevisiae mec2-1 strain, at 50.0 µM, stronger effect = higher value
Outline: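 Test agents were screened against the mec2-1 yeast strain, with defined DNA repair or cell cycle alteration. Growth was scored as inhibition against vehicle-only controls.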

[3] = NCI Yeast Anticancer Drug Screen. Data for the sgs1 mgt1 strain (AID 161);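 note: 0% = growth of cultures given vehicle only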; details: S. cerevisiae sgs1 mgt1 strain, at 50.0 µM, stronger effect = higher value
Outline: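 Read-out: growth inhibition vs vehicle controls. Cells: mutant yeast strain deficient in DNA damage repair.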

[4] = NCI Yeast Anticancer Drug Screen. Data for the cln2 rad14 strain (AID 165);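 note: 0% = growth equal to vehicle treated cultures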; details: S. cerevisiae cln2 rad14 strain, at 50.0 µM, stronger effect = higher value
Outline: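 Growth of compound-exposed yeast (cln2 rad14 genotype) measured and expressed as inhibition relative to vehicle.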

[5] = NCI Yeast Anticancer Drug Screen. Data for the bub3 strain (AID 167); details: S. cerevisiae bub3 mutant strain, at 50.0 µM, stronger effect = higher value
Outline: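 Mutant yeast screening strain plus compound; vehicle-treated cultures serve as the 0% inhibition reference.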

[6] = NCI Yeast Anticancer Drug Screen. Data for the mlh1 rad18 strain (AID 175); details: S. cerevisiae mlh1 rad18 strain growth inhibition; at 50.0 µM; stronger effect = higher value
Outline: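 In this whole-cell yeast screen, a strain with altered DNA damage repair is challenged with compound, and its growth is measured against matched vehicle-treated controls.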

`O=C(O)C(CCc1ccccn1)c1ccccc1` (stereo unspecified) showed a growth inhibition [1] of -4.2%, a growth inhibition [2] of -26.2% and a growth inhibition [3] of -26.2%. It also gave a growth inhibition [4] of -17.6%, a growth inhibition [5] of -44.4% and a growth inhibition [6] of -0.55%.

`Cc1nc(Br)c([N+](=O)[O-])[nH]1` showed a growth inhibition [1] of 6.9%, a growth inhibition [2] of -6.4% and a growth inhibition [3] of -2.4%. The growth inhibition [4] was -47.9%, the growth inhibition [5] was -9.75% and the growth inhibition [6] was 4.8%.

With `Cc1c(C)n(COCCO)c2ncnc(N)c12` the growth inhibition [1] was -14.2%, the growth inhibition [2] was -37.1% and the growth inhibition [3] was -23.6%. For the same compound, the growth inhibition [4] was 13.8%, the growth inhibition [5] was -12.6% and the growth inhibition [6] was -39%.

`CC(C#N)NC(=O)NC(C)C(N)=O` (stereo unspecified) showed a growth inhibition [1] of 3.85%, a growth inhibition [2] of 6.3% and a growth inhibition [3] of -5%. It also gave a growth inhibition [4] of -48.3%, a growth inhibition [5] of 8.2% and a growth inhibition [6] of -27.7%.

In the case of `COc1cc2c(c(OC)c1OC)C(=O)[C@H]1OC(=O)N[C@@H]21`, the growth inhibition [1] is reported as 8%, the growth inhibition [2] is reported as 3.05% and the growth inhibition [3] is reported as 5.2%. It also gave a growth inhibition [4] of 2.1%, a growth inhibition [5] of 12.9% and a growth inhibition [6] of -32%.

Work on `Cc1ccc2c(c1)[nH]c(=S)n2C=C1C(=O)NC(=O)NC1=O` yielded a growth inhibition [1] of -6.3%, a growth inhibition [2] of -27.9% and a growth inhibition [3] of -38%. For the same compound, the growth inhibition [4] was -10.6%, the growth inhibition [5] was -7.35% and the growth inhibition [6] was -15.4%.

For `CCCCCC1CCN(C(=O)c2ccc(N)cc2)CC1`, the growth inhibition [1] was 90% (active), the growth inhibition [2] was 52.8% and the growth inhibition [3] was 44.8%. For the same compound, the growth inhibition [4] was 49%, the growth inhibition [5] was 94.4% (active) and the growth inhibition [6] was 42.7%.

`O=C1c2ccccc2C(=O)N1Cc1ccc(CN2C(=O)c3ccccc3C2=O)cc1` gave a growth inhibition [1] of -9%, a growth inhibition [2] of -3.75% and a growth inhibition [3] of -16%. It also gave a growth inhibition [4] of -12.2%, a growth inhibition [5] of -1.55% and a growth inhibition [6] of -11.1%.

Work on `CO/C(=N\N=C\c1cc(OC)ccc1OC)c1ccncc1` yielded a growth inhibition [1] of 0.6%, a growth inhibition [2] of -13.2% and a growth inhibition [3] of -23.6%. It also gave a growth inhibition [4] of 10.7%, a growth inhibition [5] of -38.8% and a growth inhibition [6] of -11.2%.

With `Nc1ccc(C(=O)Nc2ccccn2)cc1` the growth inhibition [1] was -9.1%, the growth inhibition [2] was -9.55% and the growth inhibition [3] was -13.4%. It also gave a growth inhibition [4] of -27.6%, a growth inhibition [5] of 3.1% and a growth inhibition [6] of -2.55%.

Compound `FC(F)(F)C(F)(F)c1nc(C(F)(F)C(F)(F)C(F)(F)c2noc(C(F)(F)C(F)(F)F)n2)no1` has a growth inhibition [1] of 8.5%, a growth inhibition [2] of 16.9% and a growth inhibition [3] of 15%. It also gave a growth inhibition [4] of -31.3%, a growth inhibition [5] of -3% and a growth inhibition [6] of -6.3%.

Work on `CN1CCCCCCCC(=O)C(OC(=O)c2ccc([N+](=O)[O-])cc2)CCCCCCC1` (stereo unspecified) yielded a growth inhibition [1] of 33.5%, a growth inhibition [2] of 4.25% and a growth inhibition [3] of 27%. It also gave a growth inhibition [4] of 9.85%, a growth inhibition [5] of 1.55% and a growth inhibition [6] of 14.1%.

With `CC(C)NC(c1ccccc1)c1ccccc1` the growth inhibition [1] was 0.3%, the growth inhibition [2] was -11.7% and the growth inhibition [3] was -6.9%. It also gave a growth inhibition [4] of 10.2%, a growth inhibition [5] of 1.6% and a growth inhibition [6] of 2.9%.

Compound `O=NN(CCCl)C(=S)NC1CCCCC1` has a growth inhibition [1] of 3.25%, a growth inhibition [2] of -0.15% and a growth inhibition [3] of 6.35%. It also gave a growth inhibition [4] of 7.2%, a growth inhibition [5] of -3.6% and a growth inhibition [6] of 47.8%.

In the case of `O=C1CCCC2=C1CC1=C(CCCC1=O)N2c1cccc2ccccc12`, the growth inhibition [1] is reported as 7.7%, the growth inhibition [2] is reported as -16% and the growth inhibition [3] is reported as 12.7%. For the same compound, the growth inhibition [4] was 9.85%, the growth inhibition [5] was 21.8% and the growth inhibition [6] was 28.1%.

In the case of `CC(=O)Nc1ccc2c([N+](=O)[O-])cccc2c1-c1c(NC(C)=O)ccc2c([N+](=O)[O-])cccc12`, the growth inhibition [1] is reported as 44.2%, the growth inhibition [2] is reported as 10.8% and the growth inhibition [3] is reported as 35.4%. The growth inhibition [4] was 10.8%, the growth inhibition [5] was 5.55% and the growth inhibition [6] was 30.4%.

Compound `CCOC(=O)c1[nH]cnc1N` has a growth inhibition [1] of -17.1%, a growth inhibition [2] of 11.1% and a growth inhibition [3] of -2.55%. It also gave a growth inhibition [4] of -46.1%, a growth inhibition [5] of 1.15% and a growth inhibition [6] of -3.65%.

`COc1ccc(-c2nnc(N)o2)cc1OC` showed a growth inhibition [1] of -34%, a growth inhibition [2] of -10.3% and a growth inhibition [3] of -16.1%. The growth inhibition [4] was 6.35%, the growth inhibition [5] was -13.9% and the growth inhibition [6] was -24.9%.

`COC(=O)c1sc(C(=O)OC)c2c1CSC2` gave a growth inhibition [1] of -6%, a growth inhibition [2] of 5.35% and a growth inhibition [3] of -18.4%. It also gave a growth inhibition [4] of 2.55%, a growth inhibition [5] of -8% and a growth inhibition [6] of 13.2%.

Work on `N#C/C(=C\N1CC(=O)NC1=S)C(=O)c1ccc2ccccc2c1` yielded a growth inhibition [1] of -20.4%, a growth inhibition [2] of 15.6% and a growth inhibition [3] of -26.2%. For the same compound, the growth inhibition [4] was 13.5%, the growth inhibition [5] was 3.25% and the growth inhibition [6] was -17.4%.

`CCC(=O)OCCCC1CCCO1` (stereo unspecified) gave a growth inhibition [1] of 7.85%, a growth inhibition [2] of -0.55% and a growth inhibition [3] of 1.05%. The growth inhibition [4] was -9.8%, the growth inhibition [5] was 2% and the growth inhibition [6] was -2.05%.
